“And” between values parts separate entries of the source, which are not always exact repeats. Equal values may be shown once. Inconclusive results are not listed. The source made the active and inactive calls. Calls follow the shape of the dose curve; as a rule, active = well fitted cell-killing curve with a large enough effect; inconclusive = small, poorly fitted or top-dose-only effect; inactive = flat fitted curve, though single readings scatter.
Potency is read from the fitted curve at half-maximal effect.

This assay can be described thus: Cell Viability - H-4-II-E (AID 543). Also: nearly all actives have a fitted effect of over 35% in size. To be noted: H-4-II-E rat hepatoma viability; series mostly up to 92.2 µM. From the text: NIH Chemical Genomics Center [NCGC]
NIH Molecular Libraries Screening Centers Network [MLSCN]
National Institutes of Environmental Health Sciences [NIEHS]
National Toxicology Program [NTP]
We have developed a 1536-well cell-based assay for quantitative high throughput screening (qHTS) against a number of cell lines to determine in vitro cytotoxicity of small molecules. This particular assay uses the H-4-II-E cell line which is derived from rat hepatoma.
NCGC Assay Protocol Summary:
The CellTiter-Glo luminescent cell viability assay (Promega) is a homogeneous method to measure the number of viable cells in culture. The end point readout of this assay is based on quantitation of intracellular ATP, an indicator of metabolic activity, using the luciferase reaction. Luciferase catalyzes the oxidation of beetle Luciferin to oxyluciferin and light in the presence of ATP. The luminescent signal is proportional to amount of ATP present.
Using the CellTiter-Glo luminescent cell viability assay, the amount of cellular ATP was measured in the H-4-II-E cell line with complete culture medium following compound treatment for 40 hours. The assay was performed in opaque white Kalypsys 1536-well plates. In the screen, tamoxifen and doxorubicin were used as positive controls. Library compounds were measured for their ability to cause acute toxicity in the cell line, as reflected by a decrease in intracellular ATP levels, in a concentration-dependent manner. […] AC50 values were determined from concentration-response data modeled with the standard Hill equation.
qHTS protocol fo CellTiter Glo H-4-II-E cellular assay
[Step] [Parameter] [Value] [Description]
1. Reagent; 5 uL; 1500 H-4-II-E cells/well
2. Time; 5 hr; 37 °C incubation
4. Controls; 23 nL; Tamoxifen 0.34 uM to 100 uM & Doxorubicin 0.02 nM to 100 uM
5. Time; 40 hr; 37 °C incubation
6. Reagent; 5 uL; CellTiter Glo reagent
7. Time; 20 min; Room Temperature
8. Detection; Luminescence; Viewlux plate reader
Keywords: cell viability, cytotoxicity, H-4-II-E cell line, luminescence, NTPHTS, NTPHTS_NCGC, NIEHS, EPA, DSSTox, MLSMR, MLSCN, NIH Roadmap, qHTS, NCGC
On to `c1ccc2cc3c(cc2c1)-c1cccc2cccc-3c12`, for which the Potency result was “inactive”.
For the molecule `[CH3][Hg][Cl]`, the Potency was 5.01 µM (active).
To `[Cd+2].[Cl-].[Cl-]` belongs 1.26 µM (active); to `O=C1C2(Cl)C3(Cl)C4(Cl)C(Cl)(Cl)C5(Cl)C3(Cl)C1(Cl)C5(Cl)C24Cl` (stereo unspecified), 31.6 µM (active) and 50.1 µM (active).
The value for `C#CCO` was “inactive”; that for `O=C(CCl)c1ccccc1` was 15.8 µM (active).
To `O=C(O)C1C(C(=O)O)C2(Cl)C(Cl)=C(Cl)C1(Cl)C2(Cl)Cl` (stereo unspecified) belongs “inactive”; to `CCCCCCCCn1sccc1=O`, 12.6 µM (active); to `COP(=O)(OC)O/C(=C\Cl)c1cc(Cl)c(Cl)cc1Cl`, “inactive”.
Turning to `CC(C)CC(C)Nc1ccc(Nc2ccccc2)cc1` (stereo unspecified), the Potency is 50.1 µM (active).
As to `FC(F)(F)c1ccc(Cl)cc1`, the Potency entry was “inactive”.
To `N#CC(Cl)Cl` belongs “inactive”.
To `C[C@@H]1CC[C@@]2(OC1)O[C@H]1[C@@H](O)[C@H]3[C@@H]4CC[C@H]5C[C@@H](O[C@@H]6O[C@H](CO)[C@H](O[C@@H]7O[C@H](CO)[C@@H](O)[C@H](O[C@@H]8OC[C@@H](O)[C@H](O)[C@H]8O)[C@H]7O[C@@H]7O[C@H](CO)[C@@H](O)[C@H](O[C@@H]8O[C@H](CO)[C@@H](O)[C@H](O)[C@H]8O)[C@H]7O)[C@H](O)[C@H]6O)[C@H](O)C[C@]5(C)[C@H]4CC[C@]3(C)[C@H]1[C@@H]2C` belongs 20 µM (active).
The value for `N#CSCSC#N` was 10 µM (active); that for `C(=NC1CCCCC1)=NC1CCCCC1` was 1.26 µM (active); that for `OC(c1ccc(Cl)cc1)(c1ccc(Cl)cc1)C(Cl)(Cl)Cl` was “inactive”.
For `CC(=O)[O-].CC(=O)[O-].O.O.[Cd+2]`, the Potency is 2.51 µM (active).
The value for `Nc1ccccc1C(=O)OCCc1ccccc1` was “inactive”; that for `O=[N+]([O-])C(Br)Br` was 31.6 µM (active).
Regarding `CN(C)c1ccc(N=O)cc1`, the Potency was 6.31 µM (active).
The value for `Oc1c(Br)c(Br)c(Br)c(Br)c1Br` was 50.1 µM (active).

Values taken from PubChem BioAssay (NCATS).
